# Source: PubChem BioAssay (several laboratories)
# RecA intein inh: Mtb RecA intein splicing inhibitors, primary screen, biochemical, fluorescence, HTS; cell-free RecA intein splicing; inhibition, % (no concentration beside the values); 290,000 compounds, 0.75% hits; Protein RecA (Mycobacterium tuberculosis (strain ATCC 25618 / H37Rv)), P9WHJ3; in the data active means inhibition above about 30%;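 further: 0% = vehicle wells and 100% = reference inhibitor control wells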
# TcdB GH inh: TcdB glycohydrolase inhibitors, primary screen, biochemical, single point, plate reader | Toxin B (Clostridioides difficile), P18177 | TcdB glycohydrolase enzymatic assay | inhibition, % at 9.99 µM | 350,000 compounds, 0.24% hits | AID 652162, 2013; in the data active means inhibition above about 10%
# MazEF act: activators of E. coli MazEF toxin-antitoxin RNase, primary screen, biochemical, fluorescence, uHTS | Endoribonuclease toxin MazF (Escherichia coli (strain K12)), P0AE70 | FAM/BHQ RNA-DNA oligo cleavage fluorescence, 5 h | activation, % at 20 µM | 350,000 compounds, 0.32% hits; in the data active means activation above about 50%
# Rv3671c inh: Rv3671c serine protease inhibitors, primary screen, biochemical, fluorescence polarization, M. tuberculosis H37Rv; inhibition, % at 5.96 µM; P9WHR9; AID 2606, 2010; 320,000 compounds, 0.048% hits; in the data active means inhibition above about 38%;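 further: extracellular domain of Rv3671c used as enzyme; 0% = enzyme with DMSO and 100% = no enzyme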
# Mtb bLac sens: beta-lactam sensitization of Mtb H37Rv, H37Rv; M. tuberculosis H37Rv growth with meropenem, percent inhibition; inhibition, % at 25 µM; 330,000 compounds, 0.27% hits; AID 434955, 2010; call rule not given here;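 further: growth measured after seven days incubation then overnight dye step; 0% = bacteria only wells and 100% = bacteria with antibiotic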
# Mtb UGM inh: M. tuberculosis UGM enzyme inhibitors, primary screen, biochemical, fluorescence polarization, single point | UDP-galactopyranose mutase (Mycobacterium tuberculosis (strain ATCC 25618 / H37Rv)), … | purified UGM, fluorescence polarization probe displacement | inhibition, % at 10 µM | AID 504406, 2011 | 320,000 compounds, 0.06% hits; in the data active means inhibition above about 10%, passing the limit was not always enough
# The depositor's hits bear a star; ? = inconclusive; / = no result given; + = active, no number. Shown are actives, neighbours in structure and some others; about 0.97% of the full set was active somewhere.
SMILES,RecA intein inh,TcdB GH inh,MazEF act,Rv3671c inh,Mtb bLac sens,Mtb UGM inh
Cc1nnc(N2C(=O)C(O)=C(C(=O)c3ccco3)C2c2ccc(C(C)C)cc2)s1 (configuration not stated),-1.4,/,62.3*,3.4,-7.4,5.8
CO[C@H]1CN(C)C(=O)c2cc(NC(=O)C3CCCC3)ccc2OC[C@@H](C)N(C(=O)CC2CC2)C[C@H]1C,/,-1.7,/,/,/,/
COc1ccc(S(=O)(=O)Nc2ccc3c(c2)CC(=O)N([C@H](C)CO)C[C@H](C)[C@@H](CN(C)Cc2ccc(C(F)(F)F)cc2)O3)cc1,/,-0.6,/,/,/,/
COCC(=O)N1CC2(C1)[C@H](c1ccc(-c3ccc(F)cc3)cc1)[C@H](CO)N2C(=O)C1CC1,/,0.6,/,/,/,/
CCN1C(C)=C(C)S/C1=C1\SC(=S)N(C2CCCCC2)C1=O,-0.6,0.6,353.7*,3.1,1.1,0.9
O=C(COc1coc(CN2CCc3ccccc3C2)cc1=O)Nc1ccc(F)cc1F,-0.2,1.4,211.4*,-1.0,1.2,-1.5
N#CCCN(C(=O)COC(=O)c1cc(=O)c2ccccc2o1)c1ccccc1,/,10.0*,1.7,-5.3,-1.7,-2.9
Cc1ccccc1S(=O)(=O)N1CCCc2nc(C)c(C)cc21,/,10.8*,/,/,/,/
CC=Cc1ccc2n(c1=O)C[C@@H]1[C@@H](CO)[C@H](C(=O)NCCC)N(Cc3ccccn3)[C@H]21 (mixture of isomers),/,-0.5,/,/,/,/
CC(C)(C)C1CCC(=NNS(=O)(=O)c2ccc(Br)cc2)CC1 (configuration not stated),-2.3,/,66.0*,4.6,-1.6,3.5
CCN(CC)c1ccc2cc(-c3nc4ccccc4[nH]3)c(=O)oc2c1,/,/,/,-3.2,12.6,30.8*
CCC(=O)Nc1ccc2c(c1)OC[C@@H](C)N(C(=O)C1CC1)C[C@@H](C)[C@@H](OC)CN(C)C2=O,/,0.0,/,/,/,/
Cc1ccc2oc(-c3cccc(NC(=O)c4ccc(Br)o4)c3C)nc2c1,1.4,-0.6,4.7,-3.2,29.3,-0.8
N/C(=N\N=C\c1ccc(O)c(O)c1)c1nonc1N,-4.2,5.1,5.9,30.2,1.5,-0.5
O=C(CCl)Nc1cn(-c2ccccc2)nc1-c1ccc(F)cc1,46.2*,1.8,9.0,5.3,99.5,-0.1
C[C@@H]1CN([C@H](C)CO)C(=O)Cc2cc(NC(=O)Cn3cnnn3)ccc2O[C@@H]1CN(C)Cc1ccc(Oc2ccccc2)cc1,/,-1.4,/,/,/,/
CCC(=O)N1C[C@H](C)[C@H](OC)CN(C)C(=O)c2ccc(NC(=O)NC(C)C)cc2OC[C@H]1C,/,-0.5,/,/,/,/
CC1CCC/C(=C\c2ccc(O)cc2)C1=O (configuration not stated),2.3,36.5*,0.0,-2.2,3.4,0.9
COC(=O)c1sc2nc(SCc3ccccc3C)n(N)c(=O)c2c1C,-0.2,16.4*,45.8,10.2,?,-4.2
Cc1ccc(NC(=O)CCl)cc1S(=O)(=O)N1CCCCCC1,52.4*,2.0,2.0,13.8,96.2,-1.7
O=C(Cc1ccccc1)N/N=C/c1ccccc1Cl,-0.7,/,6.8,-0.9,?,1.3
CC(C)c1[nH]nc2c1C(c1cccnc1)C(C#N)=C(N)O2 (configuration not stated),42.7*,/,-9.3,-7.5,-2.9,2.9
CO[C@H]1CN(C)C(=O)c2ccc(NC(=O)C3CCCCC3)cc2OC[C@@H](C)N(C)C[C@H]1C,/,0.6,/,/,/,/
Nc1ccc2c(c1)C(=O)c1cc(N)c(Cl)cc1-2,/,1.2,-11.0,/,/,/
C[C@H](CO)N1C[C@H](C)[C@@H](CN(C)S(=O)(=O)c2ccc(Cl)cc2)Oc2ccc(NC(=O)Cn3cnnn3)cc2CC1=O,/,-0.2,/,/,/,/
SMILES,RecA intein inh,TcdB GH inh,MazEF act,Rv3671c inh,Mtb bLac sens,Mtb UGM inh
O=C(O)c1cccc(-n2cccc2C=C2C(=O)c3ccccc3C2=O)c1,6.5,0.0,-28.1,-6.7,-2.4,2.3
CC(C)NC(=O)N[C@@H]1CC[C@H](CCNC(=O)C2CC2)O[C@H]1CO,/,0.7,/,/,/,/
COC(=O)Cc1cc(=O)n(-c2ccccc2)[nH]1,50.0*,-1.9,1.7,-31.6,-0.2,0.1
Cc1ccccc1-n1c(=O)c2ccccc2n2c(=O)[nH]nc12,10.6,/,4.3,-11.0,?,-0.8
CCCCN(C=O)c1c(CC)nc2ccc(C(=O)NCc3cccs3)cn12,/,0.9,/,/,/,/
O=C(CSc1cccc2cccnc12)N/N=C/c1cccc(O)c1,-1.9,7.2,4.0,-9.7,-8.4,-1.3
O=C1CC(c2cccnc2)=NN1c1ccccc1,64.4*,-1.4,3.3,-98.7,-6.3,-0.9
CCOC(=O)c1cnc2ccc(Cl)cc2c1NCCN(C)C,1.8,/,-1.8,4.8,9.7,20.2*
C[C@H]1CN([C@@H](C)CO)C(=O)c2cc(NC(=O)c3ccncc3)ccc2O[C@@H]1CN(C)C,/,4.3,/,/,/,/
Cc1ccc(S(=O)(=O)N(CC(=O)N/N=C\c2cccs2)c2cccc3cccnc23)cc1,-0.7,-0.2,51.3*,4.0,1.3,1.2
c1ccc(-c2cnn3c(-c4ccccc4)c(-c4ccccc4)nc3n2)cc1,/,/,+,/,/,/
CCn1c2ccc(OC)cc2c2nc3ccccc3nc21,-1.3,/,17.6,-3.5,74.4,4.6
Oc1cc2c(cc1O)[C@H]1c3ccc(O)c(O)c3OC[C@@]1(O)C2,/,0.6,231.3*,-1.3,0.0,2.7
C[C@H](CO)N1C[C@H](C)[C@H](CN(C)S(=O)(=O)c2ccccc2)Oc2ccc(NC(=O)Cc3cn(C)c4ccccc34)cc2C1=O,/,-0.8,/,/,/,/
COCCCNC(=O)/C(C#N)=c1\s/c(=C\c2ccccc2OC(F)F)c(=O)n1CCCOC,-6.9,/,97.9*,4.3,0.1,-1.2
CCC(=O)N1CC[C@@H]2[C@@H](CO)N(C)c3ccc(-c4ccccc4)cc3[C@@H]21,/,21.5*,/,/,/,/
CC=Cc1ccc2n(c1=O)C[C@H]1[C@H](CO)[C@@H](C(=O)NCC3CC3)N(CC3CCOCC3)[C@@H]21 (mixture of isomers),/,0.0,/,/,/,/
O=C(c1ccc(F)cc1)N1CC(=O)N2[C@H](CO)[C@@H](c3ccc(-c4cccnc4)cc3)[C@@H]2C1,/,0.8,/,/,/,/
Cc1ccc(C2=CC(c3ccc(N(C)C)cc3)n3nnnc3N2)cc1 (configuration not stated),-7.0,-0.2,64.0*,1.9,1.5,-8.0
O=C(C[C@H]1C[C@H]2c3cc(NC(=O)c4ccc5c(c4)OCO5)ccc3O[C@H]2[C@H](CO)O1)NCc1cccc(F)c1,/,13.6*,/,/,/,/
Oc1cc(O)c2c(c1)O[C@H](c1ccc(O)c(O)c1)[C@@H](O)C2,59.2*,-1.9,21.6,-1.0,0.5,0.2
